# Assay outcomes: PubChem, several laboratories
# GDH-TPI counter-1 = GDH-TPI coupling enzyme inhibitors, primary screen, artefact control for M. tuberculosis FBA inhibitor project, biochemical, absorbance, full deck; inhibition, % at 4.8 µM; 1.2% of 360,000 active; GDH-TPI coupled enzyme counterscreen, NADH absorbance; AID 588335, 2011; in the data active = inhibition above about 30%;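 also: 0% = DMSO wells and 100% = wells lacking the enzyme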
# Vc quorum ag = inducers of Vibrio cholerae quorum light production without autoinducers, primary screen, BH1578 luxS cqsA deficient, single point; activation, % at 18.7 µM; V. cholerae BH1578 lux reporter, luminescence, 6 h; AID 588436, 2011; 0.16% of 350,000 active; in the data active = activation mostly above about 9.7%, no sharp cut-off
# FBA Mtb inh = Mtb FBA enzyme inhibitors, primary screen, biochemical, fluorescence, strain H37Rv. purified M. tuberculosis FBA, fluorescence read-out. AID 588726, 2011. 2.3% of 360,000 active. inhibition, % at 1 µM;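 also: 0% = vehicle and 100% = reference inhibitor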
# Target sequence (P9WQA3 whole entry, looked up): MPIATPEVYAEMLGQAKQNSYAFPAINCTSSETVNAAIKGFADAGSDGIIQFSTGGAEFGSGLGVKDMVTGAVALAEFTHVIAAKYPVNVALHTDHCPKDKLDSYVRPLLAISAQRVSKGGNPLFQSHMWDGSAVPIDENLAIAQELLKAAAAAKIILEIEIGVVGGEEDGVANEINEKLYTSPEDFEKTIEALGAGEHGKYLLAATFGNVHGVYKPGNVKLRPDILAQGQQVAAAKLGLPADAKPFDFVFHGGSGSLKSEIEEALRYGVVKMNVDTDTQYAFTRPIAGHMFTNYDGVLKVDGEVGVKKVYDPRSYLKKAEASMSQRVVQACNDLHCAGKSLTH
# PrPC TRFRET = inhibitors of human cell surface prion protein PrPC, primary screen, cell-based, TR-FRET; TR-FRET read-out; inhibition, % at 13.8 µM; 0.43% of 370,000 active; AID 720596, 2013; in the data active = inhibition above about 24%; also: 0% = median of the test wells and 100% = reference compound wells
# 3CLpro inhibitor = SARS-CoV 3CLpro protease inhibitors, primary screen, biochemical, quenched FRET | recombinant SARS-CoV 3CLpro, quenched FRET peptide cleavage | inhibition, % at 6 µM | 0.14% of 290,000 active | AID 1706, 2009; in the data active = inhibition above about 12%
# Mtb FBA confirm = M. tuberculosis aldolase blockers, biochemical, fluorescence, strain H37Rv, confirmation | shares compounds with FBA Mtb inh | purified M. tuberculosis FBA, fluorescence read-out | inhibition, % at 1 µM | 78% of 5,600 active | AID 651616, 2012;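 also: 0% = vehicle wells and 100% = reference inhibitor wells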
# GDH-TPI counter-2 = GDH-TPI coupling enzyme inhibitors, artefact control for M. tuberculosis FBA inhibitor project, biochemical, fluorescence, high throughput | shares compounds with FBA Mtb inh | GDH-TPI coupled enzyme counterscreen | inhibition, % at 1 µM | 81% of 5,600 active | AID 652141, 2013; in the data active = inhibition above about 10%
# An asterisk follows results filed as active; i = inactive; x = no result given; + = active, no number; ! = not active in a repeat. Most compounds without a hit are left out; they make up all but 3.9% or so of the library. Rule as the data show it, unless noted: active = inhibition above about 27%; inactive = the rest.
SMILES,GDH-TPI counter-1,Vc quorum ag,FBA Mtb inh,PrPC TRFRET,3CLpro inhibitor,Mtb FBA confirm,GDH-TPI counter-2
S=c1[nH]c(-c2ccccc2)cn1/N=C/c1cccnc1,18,i,34*,-4,0,94*,85*
Cc1ccc(-c2nn3c(-c4ccccc4)nnc3o2)cc1,14,-1,3,-7,x,x,x
C[C@H]1C(c2ccc(F)cc2)=NN(c2ccccc2)[C@@H]1CO,13,i,23,-1,x,x,x
O=S(=O)(c1cccc2ccccc12)N1CCC2CC1c1cc(Cl)ccc12 (centres undefined),6,0,-1,-6,x,x,x
Cn1c(-c2ccccc2O)cc2ccccc21,-4,i,32*,2,4,140*,119*
Cc1ccc(-c2cn3c(=O)cc(C)[nH]c3n2)cc1,13,0,53*,-5,1,55*,75*
Cc1ccc(-c2cc(C(=O)O)c3cc(Br)ccc3n2)s1,41*!,-6,32*,20,2,197*!,194*!
COc1ccc(CNC(=O)c2sc3nc4c(c(C(F)(F)F)c3c2N)CCC4)cc1,x,x,x,x,-1,x,x
Cc1cc(=O)oc2cc(OC(=O)c3ccccc3)ccc12,4,0,75*,-3,5,+,+
CCN=C1NC(c2ccccc2C(F)(F)F)C(C(=O)OC)=C(C)N1C (centres undefined),x,x,x,-5,x,x,x
O=C(O)c1ccc(/C=N/n2cc(-c3ccccc3)[nH]c2=S)cc1,9,i,37*,-7,6,50*,38*
O=C(Cc1cccc2ccccc12)Nc1ccc(-c2cc3ccccc3oc2=O)cc1,22,0,53*,-3,2,75*,49*
CN1N=C(C(=O)Nc2ccc3c(c2)CCC3)CCC1=O,0,-9,-3,5,4,x,x
c1ccc(C[n+]2cccc3c4ccccc4ccc32)cc1,6,x,40*,-19,0,+,+
CCCCc1nc(N2CCOCC2)c(C#N)c2c1CCCC2,9,7,15,-1,-5,x,x
CSCCC(NC(=O)c1ccco1)C(=O)NC1CCCCCC1 (centres undefined),4,i,-2,5,x,x,x
Cc1ccc2c(c1)c1c(c(=O)n(-c3ccccc3)c(=O)n1CC(=O)NCC1CCCO1)n2C (centres undefined),-3,-1,56*,2,-1,76*,52*
CCOP(=O)(OCC)c1nc(-c2ccccc2)oc1NCc1ccccc1,8,1,82*,10,2,24,13*
CCCCN(CCCC)Cc1cc2ccccc2c2c1COC2,1,0,4,-8,9,x,x
CC(C)(C)NC(=O)C[C@H]1C[C@H](C(=O)N2CCOCC2)[C@@]2(C)c3[nH]c4cc(-c5ccco5)ccc4c3CCN2C1=O,5,6,31*,x,x,50*,45*
COc1ccc(O)c(C(=O)CC(=O)c2ccc(F)cc2)c1,15,-6,81*,-4,-3,79*,52*
CCC(CO)Nc1ccn2nc(-c3cc(OC)c(OC)c(OC)c3)cc2n1 (centres undefined),14,0,32*,-6,x,-9,-7
COc1cc2ccccc2cc1C(=O)OCC(=O)c1c(N)n(C)c(=O)n(C)c1=O,6,2,28*,-6,x,178*,142*
CCOC(=O)N1CCN(c2c(N3CCN(c4ccccn4)CC3)c(=O)c2=O)CC1,7,0,4,-5,3,x,x
CCOCCCn1cnc2c3cc(F)ccc3n(C)c2c1=O,9,-2,31*,3,5,163*,133*
SMILES,GDH-TPI counter-1,Vc quorum ag,FBA Mtb inh,PrPC TRFRET,3CLpro inhibitor,Mtb FBA confirm,GDH-TPI counter-2
CSCc1ccc(C(=O)NC2CC(C)(C)Cc3c2cnn3-c2ccc(F)cc2)o1 (centres undefined),0,i,-2,2,0,x,x
CC(=O)N1c2cc(S(=O)(=O)Nc3c(C)n(C)n(-c4ccccc4)c3=O)c(Br)cc2CC1C (centres undefined),x,x,x,-6,x,x,x
COc1ccc(CC(NC(C)=O)C(=O)NC2CCN(c3nc(C)cc(C)c3C#N)CC2)cc1 (centres undefined),4,0,19,3,-2,x,x
Cc1cccc(CNc2ncnc3ccc(-c4ccccc4Cl)cc23)c1,-4,0,-3,4,x,x,x
O=c1[nH]nnc2c1ncn2C1OC(CO)C(O)C1O (centres undefined),x,x,-3,5,x,x,x
CC1(C)CC(=O)c2cc(OCC(=O)N3CCCCCC3)ccc2O1,0,0,46*,-1,4,88*,95*
Cc1ccnc(OC(C(=O)O)C(OCc2ccccc2)(c2ccc(F)cc2)c2ccc(F)cc2)n1 (centres undefined),-4,1,1,3,6,x,x
COc1cc(C(=O)N(Cc2cccnc2)Cc2cc3cc4c(cc3[nH]c2=O)OCCO4)cc(OC)c1OC,17,0,28*,-6,1,110*,87*
CCCCn1nc2cc(C(=O)NCc3ccc(OC)cc3)ccc2c1OCC,8,0,40*,2,-4,94*,85*
O=C(N/N=C/C1CC2CCC1C2)c1c[nH]c2ccccc12 (centres undefined),3,i,3,13,-3,x,x
COc1cccc(CNC(=O)C2CCCN(S(C)(=O)=O)C2)c1 (centres undefined),11,-2,2,1,-2,x,x
O=C(CS(=O)(=O)c1ccccc1)c1cc2cc(F)ccc2oc1=O,-6,0,62*,x,-4,6,-5
O=c1oc2c3c4c(cc2c2c1CCC2)OCCN4CCC3,13,1,97*,-30,-2,79*,58*
Cc1cccn2c(=O)c3cc(C(=O)NCCCOC(C)C)sc3nc12,23,-1,103*,-6,-1,4,2
COc1ccc(C2=NOC(C(=O)N(C)Cc3ccccc3)C2)cc1 (centres undefined),-2,i,1,-10,-1,x,x
COc1ccc(-c2sc3ccc(N4CCOCC4)cc3c2C#CC2(O)CCCCC2)cc1,17,0,15,-6,x,x,x
COc1cccc2[nH]c(C(=O)NN)c(N)c12,14,-1,6,-2,0,x,x
O=C1CCNc2cc3ccccc3cc21,6,0,23,x,-5,x,x
COCCn1cc(C(=O)NCCCN2CCC(C)CC2)c2c3ccccc3n(C)c2c1=O,12,-4,28*,-3,1,+,+
